High-throughput results as filed in PubChem BioAssay.
Shown are actives, neighbours in structure and some others; about 6.8% of the full set was active somewhere.
C diff HTS: C. difficile growth inhibitors, primary screen, HTS; Clostridium difficile clinical isolate growth, OD600, 24 h; hits give low values; growth activity, negative = inhibition, % at 16 µg/mL (by protocol); 86,000 tested, 0.25% active; AID 1259249, 2017;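 active means mean growth activity at or below -80% and every replicate also at or below -80%; inconclusive means mean at or below -80% but some replicate above -80%; inactive means mean growth activity above -80%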;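 further: 0% = DMSO wells and -100% = levofloxacin 16 µg/mL wells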
Pf Dd2 inh: P. falciparum Dd2 growth inhibitors, primary screen, SYBR Green fluorescence, single dose replicates | 72 h; hits give low values | AID 1159554, 2015 | 94,000 tested, 2.3% active | activity change, % at 10 µM; in the data active means activity change below about -80%; inconclusive means no clear call, values can overlap the other calls
T cruzi growth-1: T. cruzi intracellular proliferation inhibitors, primary screen, cell-based, beta-gal Tulahuen parasites, NIH3T3 host, luminescence; T. cruzi beta-gal in NIH3T3, GalScreen luminescence, 90 h; inhibition, % at 8.34 µM; 77,000 tested, 5.9% active;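 active means mean inhibition above about 93%, with at least 55% of replicates each passing it, limit read from the data, passing the limit was not always enough; inconclusive means only one of those two conditions holds; inactive means neither condition holds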
T cruzi growth-2: T. cruzi intracellular proliferation inhibitors, confirmation, cell-based, NIH3T3 host, beta-gal parasite, luminescence, cherry-pick; shares compounds with T cruzi growth-1; T. cruzi beta-gal in NIH3T3, GalScreen luminescence, 90 h; inhibition, % at 8.35 µM; 5,600 tested, 72% active; AID 651739, 2012;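 active means mean replicate inhibition above about 95% and at least 55% of replicates individually reaching it, limit read from the data; inconclusive means only one of the two criteria is met; inactive means neither criterion is met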
T cruzi growth-3: inhibitors of intracellular T. cruzi replication, confirmation, NIH3T3 host cells, beta-gal parasites, cherry-pick, set 2; shares compounds with T cruzi growth-1; T. cruzi beta-gal in NIH3T3, GalScreen luminescence, 90 h; inhibition, % at 2.09 µM; 5,600 tested, 21% active;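 active means mean inhibition above about 95%, with at least 55% of replicates also reaching it, limit read from the data; inconclusive means meets just one of the two conditions; inactive means meets neither condition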;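 further: plate controls were neutral control median for no effect and positive control median for full effect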
3T3 cytotox: cytotoxicity in mouse NIH/3T3 fibroblasts, confirmation, cytotoxicity control for T. cruzi proliferation inhibitor project, cell-based, cherry-pick, single point. shares compounds with T cruzi growth-1. NIH/3T3 viability, CellTiter-Glo ATP luminescence, 90 h. cytotoxicity (signal decrease), % at 8.35 µM. 5,600 tested, 14% active. AID 651742, 2012;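 active means mean signal decrease across replicates above about 35% based on untreated-well scatter, with enough replicates individually passing, limit read from the data; inconclusive means no rule stated though some were filed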;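 further: 0% = median of neutral control wells and 100% = median of positive control wells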
3T3 cytotox 2: NIH/3T3 fibroblast cytotoxicity, confirmation, cytotoxicity control, cell-based, cherry-pick, single point, set 2 | inhibition, % at 24.9 µM | NIH/3T3 viability, CellTiter-Glo ATP luminescence, 90 h | shares compounds with T cruzi growth-1 | 5,600 tested, 56% active;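 active means mean loss of cell viability signal at or above a set limit, and enough replicates individually reaching it; inconclusive means meets only the mean limit or only the replicate share; inactive means meets neither condition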;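 further: 0% = median of neutral control wells and 100% = median of positive control wells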
Starred values were filed as active, the others as inactive; u = inconclusive; x = no result shown.

SMILES	C diff HTS	Pf Dd2 inh	T cruzi growth-1	T cruzi growth-2	T cruzi growth-3	3T3 cytotox	3T3 cytotox 2
CCN(C[C@@H]1N[C@H](CO)[C@H]1c1ccc(C2=CCCC2)cc1)C(=O)c1ccncc1	-3	-52	93	x	x	x	x
COc1ccc(NC(=O)Nc2ccc3c(c2)CC(=O)N([C@@H](C)CO)C[C@H](C)[C@@H](CN(C)C(=O)Nc2ccc(C(F)(F)F)cc2)O3)cc1	-9	-17	3	x	x	x	x
C[C@@H]1CN([C@H](C)CO)S(=O)(=O)c2ccc(C#CC3CCCC3)cc2O[C@H]1CN(C)C(=O)c1cccc(F)c1	x	-85*	123*	101*	90	5	103*
CC(=O)N(C)C[C@@H]1Oc2ncc(/C=C/c3ccccc3)cc2C(=O)N([C@H](C)CO)C[C@@H]1C	2	22	33	x	x	x	x
O=C1CN(S(=O)(=O)c2ccccc2)C[C@@H]2[C@H](c3ccc(C#CCc4ccccc4)cc3)[C@H](CO)N12	6	-70	x	x	x	x	x
O=C(CN1CCOCC1)N1CCCCN2[C@@H](CO)[C@@H](c3ccc(C#Cc4ccccc4)cc3)[C@@H]2C1	8	4	98*	92	59	28	103*
CCCN(C)C[C@H]1OCCCC[C@@H](C)Oc2ccc(NC(=O)c3ccccc3)cc2C(=O)N([C@H](C)CO)C[C@H]1C	4	-69	63	x	x	x	x
C[C@@H]1CN([C@@H](C)CO)S(=O)(=O)c2ccc(C#Cc3ccncc3)cc2O[C@@H]1CN(C)C(=O)Nc1ccc2c(c1)OCO2	0	-12	1	x	x	x	x
Cc1ccc(S(=O)(=O)N(C)C[C@@H]2OCCCC[C@@H](C)Oc3ccc(NC(=O)Nc4ccc5c(c4)OCO5)cc3C(=O)N([C@@H](C)CO)C[C@H]2C)cc1	x	-74	x	x	x	x	x
C[C@H](O)C#Cc1ccc2c(c1)O[C@@H](CN(C)C(=O)CC1CC1)[C@H](C)CN([C@@H](C)CO)S2(=O)=O	-3	x	-23	x	x	x	x
CCC(=O)N1[C@@H](CO)[C@H](c2ccccc2)C12CN(C(=O)NC1CCCC1)C2	-3	22	x	x	x	x	x
C/C=C/c1ccc2c(c1)O[C@@H](CN(C)C(=O)Nc1ccccc1)[C@@H](C)CN([C@H](C)CO)S2(=O)=O	-6	-16	22	x	x	x	x
C[C@@H]1CN([C@@H](C)CO)C(=O)c2cc(NC(=O)Nc3ccc(F)cc3)ccc2O[C@@H](C)CCCCO[C@H]1CN(C)Cc1ccc2c(c1)OCO2	23	-80	89	x	x	x	x
C[C@H](CO)N1C[C@H](C)[C@H](CN(C)Cc2ccc(C(F)(F)F)cc2)Oc2c(NC(=O)c3ccncc3)cccc2C1=O	0	-13	u	91	92	20	19
CCCC#Cc1ccc2c(c1)O[C@@H](CN(C)C(=O)Nc1ccc(OC)cc1)[C@@H](C)CN([C@H](C)CO)S2(=O)=O	-1	-68	104*	112*	50	1	31
CO[C@H]1CN(C)C(=O)c2cc(NS(C)(=O)=O)ccc2OC[C@@H](C)N(C(=O)C2CCCC2)C[C@@H]1C	x	x	12	x	x	x	x
O=S(=O)(c1ccccc1F)N1CCCCN2[C@H](CO)[C@H](c3ccc(-c4ccncc4)cc3)[C@H]2C1	-6	-16	102*	105*	35	9	0
COc1ccc(S(=O)(=O)N(C)C[C@@H]2Oc3ncc(C#Cc4ccc(C(F)(F)F)cc4)cc3C(=O)N([C@H](C)CO)C[C@@H]2C)cc1	-2	-74	16	x	x	x	x
CNC[C@@H]1Oc2ncc(C#CCC(C)C)cc2C(=O)N([C@H](C)CO)C[C@@H]1C	14	-37	x	x	x	x	x
Cc1ccc(S(=O)(=O)Nc2cccc3c2O[C@H](CN(C)Cc2ccc(C(=O)Nc4ccccc4N)cc2)[C@@H](C)CN([C@@H](C)CO)C3=O)cc1	3	-74	x	x	x	x	x
CCc1cnc(N2[C@H](C#N)[C@H](c3ccc(-c4cccc(F)c4)cc3)[C@@H]2CO)s1	-43	-34	102*	98*	108*	-1	25
Cc1noc(C)c1NC(=O)Nc1ccc2c(c1)C(=O)N(C)[C@H]1CC[C@@H](CC(=O)N[C@H]3CCN(Cc4ccccc4)C3)O[C@H]1CO2	3	2	117*	88	43	-5	-14
O=C(C[C@@H]1CC[C@H]2[C@@H](COC[C@@H](O)CN2CC2CCOCC2)O1)NCc1ccc(Cl)cc1	0	11	-68	x	x	x	x
CC(C)CC#Cc1cnc2c(c1)C(=O)N([C@@H](C)CO)C[C@@H](C)[C@@H](CN(C)Cc1ccc(F)cc1)O2	11	-57	u	108*	58	5	57*
C[C@@H]1CN([C@H](C)CO)C(=O)Cc2cc(NC(=O)Nc3ccc(C(F)(F)F)cc3)ccc2O[C@@H]1CN(C)Cc1ccc(C(=O)Nc2ccccc2N)cc1	23	-14	u	100*	106*	55*	97*
SMILES	C diff HTS	Pf Dd2 inh	T cruzi growth-1	T cruzi growth-2	T cruzi growth-3	3T3 cytotox	3T3 cytotox 2
O=C(Cc1ccncc1)N1C[C@@H]2N[C@H](C1)C2c1ccc(-c2cccc(F)c2)cc1 (stereo partly specified)	10	-57	x	x	x	x	x
CO[C@@H](CN(C)S(=O)(=O)c1ccc(Cl)cc1)[C@H](C)CN([C@@H](C)CO)S(=O)(=O)c1cccc(Cl)c1	x	-23	84	x	x	x	x
COc1cccc(S(=O)(=O)N(C)C[C@@H]2Oc3cc(C#CCC(C)C)ccc3S(=O)(=O)N([C@H](C)CO)C[C@H]2C)c1	4	u	61	x	x	x	x
C[C@@H]1CN([C@@H](C)CO)C(=O)c2cc(-c3cccc(C(=O)N(C)C)c3)cnc2O[C@H]1CN(C)C	-6	48	-57	x	x	x	x
C[C@@H]1CN([C@@H](C)CO)C(=O)c2cc(/C=C/c3ccccc3)cnc2O[C@H]1CN(C)C(=O)Nc1ccccc1F	-11	-51	126*	108*	105*	-3	17
C[C@@H]1CN([C@@H](C)CO)C(=O)c2ccccc2-c2ccccc2CO[C@H]1CN(C)Cc1ccncc1	1	9	81	x	x	x	x
C[C@@H]1CCCCO[C@H](CN(C)C(=O)CCC(F)(F)F)[C@H](C)CN([C@@H](C)CO)C(=O)c2cc(NS(=O)(=O)c3ccc(Cl)cc3)ccc2O1	-4	-2	104*	103*	68	11	72*
